# PubChem BioAssay AID1259310 (The Scripps Research Institute Molecular Screening Center, 2017)
# Where “and” joins values, the source holds several entries; their conditions need not be identical. Equal entries are not always repeated. The campaign covered roughly 650,000 compounds. About 850 (0.13%) were called active. This excerpt belongs to a sample that is enriched for actives. Values without a mark were called inactive. Cut-off read from the data, not from the text of the source: active = normalized activity above about 1.9%; inactive = the rest.
# Molecular target: F-box/WD repeat-containing protein 7 (Homo sapiens) (UniProt Q969H0)
# Sequence (Q969H0 whole entry, looked up): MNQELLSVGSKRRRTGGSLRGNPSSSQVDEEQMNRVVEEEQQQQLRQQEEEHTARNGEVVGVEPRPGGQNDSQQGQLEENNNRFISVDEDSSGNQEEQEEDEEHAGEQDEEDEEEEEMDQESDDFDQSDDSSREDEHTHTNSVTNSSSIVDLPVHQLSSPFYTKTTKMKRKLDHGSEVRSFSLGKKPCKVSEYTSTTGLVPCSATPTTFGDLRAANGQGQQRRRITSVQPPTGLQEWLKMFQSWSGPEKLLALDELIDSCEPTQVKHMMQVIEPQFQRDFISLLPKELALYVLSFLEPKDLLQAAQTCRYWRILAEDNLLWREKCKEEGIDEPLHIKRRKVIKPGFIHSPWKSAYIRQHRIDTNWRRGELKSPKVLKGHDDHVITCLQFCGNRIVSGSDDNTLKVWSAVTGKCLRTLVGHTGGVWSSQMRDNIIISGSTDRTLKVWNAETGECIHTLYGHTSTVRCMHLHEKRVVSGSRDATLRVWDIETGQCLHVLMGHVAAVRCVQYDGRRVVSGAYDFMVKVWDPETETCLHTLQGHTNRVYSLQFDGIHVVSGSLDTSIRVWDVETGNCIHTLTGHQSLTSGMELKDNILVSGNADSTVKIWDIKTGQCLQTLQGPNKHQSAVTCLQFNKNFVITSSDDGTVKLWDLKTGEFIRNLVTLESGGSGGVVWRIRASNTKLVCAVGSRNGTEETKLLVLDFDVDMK
# Assay: FBW7 E3 ligase activators, primary screen, biochemical, AlphaScreen, human (AID 1259310);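 note: purified mutant Fbw7 with reduced substrate affinity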
# Conditions: AlphaScreen FBW7–phospho-cyclin E peptide binding, activator screen; at 26.1 µM; hits give high values
row,Compound,normalized activity (activation)
1,Cc1ccc(C(C)C)c(OCC(=O)Oc2ccc3c(c2)oc(=O)c2ccccc23)c1,-0.05%
2,CCOC(=O)/C(C#N)=C/c1ccc(N2CCCCC2)cc1,1.85% (active)
3,Cc1cc(NCCN2CCCCCC2)n2c(nc3ccccc32)c1C#N,2.12% (active)
4,COc1ccc(N=C2CCC(O)=C2C(C)=O)cc1,0.05%
5,Cc1c(-c2nc3cnccn3c2NCc2ccc(F)cc2)cnn1C,-0.04%
6,CC1CCCN(S(=O)(=O)c2cccc3cccnc23)C1 (centres undefined),-0.09%
7,COc1ccc(NC(=S)C(=O)Nc2ccccc2)cc1,0.08%
8,CSc1ncc(C(=O)Nc2ccc3c(c2)OCCO3)c(C)n1,0.15%
9,COc1ccc(-c2cc(NCCOc3ccccc3)nc(N)n2)cc1,0.12%
10,CSCCNC(=O)CCc1nnc(C2(c3ccc(Cl)cc3)CCC2)o1,0.03%
11,COc1ccc(C2=NN(c3ccccc3)C(c3ccc(F)cc3)C2)cc1 (centres undefined),0.58%
12,CCSCCOC(=O)C1=C(C)NC2=C(C(=O)CC(c3ccccc3)C2)C1c1ccccc1 (centres undefined),0.61%
13,COC(=O)CSC1=C(C#N)C(c2ccccc2Cl)C(C(=O)Nc2ccccc2OC)=C(C)N1 (centres undefined),-0.06%
14,CCSC1=NSC2=NC(=O)/C(=C\c3ccc(OC)cc3)C(=N)N12,0.04%
15,CC1=C(C#N)C(=O)N(CCCO)C(=O)/C1=C\c1ccc(-c2ccc(Cl)cc2)o1,-0.06%
16,CN(C)CCCNc1ncc2c(n1)c(=O)c(C#N)c1[nH]c3ccccc3c(=O)n12,-0.01%
17,O=C(CNC(=O)OCc1ccccc1)Oc1ccc2c(-c3ccccc3)cc(=O)oc2c1,-0.09%
18,Cc1c(CCC#N)c(-n2ccnc2)n2c(nc3ccccc32)c1C#N,-0.21%
19,Cc1cc(C)c2nc(N=C(N)N)nc(C)c2c1,1.86% (active)
20,CCCCSc1ncnc2c1c(-c1ccccc1)cn2-c1ccc(OC)cc1,-0.03%
21,O=C(COc1ccc(Cl)cc1)NNC(=O)C(Cc1ccccc1)N1C(=O)c2ccccc2C1=O (centres undefined),0.06%
22,C[C@@H](c1ccccc1)n1c(=O)[nH]c2ncc(-c3ccccc3)nc21,0.05%
23,COc1cc(OC)c(C2Nc3cccc4cccc(c34)N2)cc1OC,1.96% (active)

row,Compound,normalized activity (activation)
1,COc1cccc(-c2nc(C3CCCN(C(=O)CC(C)CC(=O)O)C3)n3ccccc23)c1 (centres undefined),0.94%
2,CCc1nn(CC(=O)NCc2cccs2)c(=O)c2cc3ccsc3n12,-0.13%
3,COC(=O)c1c(OCc2ccncc2)cc(=O)n2c1CCN(CCCSC)CC2,0%
4,Cc1c(C(=O)N2CCCC2)sc2ncn(CC(=O)N3CCCC3)c(=O)c12,0.33%
5,CCCCSc1nnc2c(n1)OC(c1ccc(N(C)C)cc1)Nc1ccccc1-2 (centres undefined),0.3%
6,O=C(CN1C(=O)c2cccc([N+](=O)[O-])c2C1=O)OCC(=O)c1ccc(Cl)cc1,-0.01%
7,C=CCOC(=O)C1=C(C)Nc2c(c(=O)n(C)c(=O)n2C)C1c1ccc2c(c1)OCO2 (centres undefined),0.09%
8,COCCOC(=O)C1=C(C)NC2=C(C(=O)CC(c3ccccc3)C2)C1c1cc(OC)ccc1OC (centres undefined),0.27%
9,CCSCCOC(=O)C1=C(C)NC2=C(C(=O)CC(c3ccccc3)C2)C1c1ccc(OC)cc1OC (centres undefined),2.28% (active)
10,COCCCN1C(=O)C2C(C(=O)Nc3cccc(C)c3)C3C=CC2(O3)C1C(=O)NC1CCCC(C)C1C (centres undefined),0.2%
11,C#CCN1C(=O)C(O)(CC(=O)c2ccc(OC)c([N+](=O)[O-])c2)c2ccccc21 (centres undefined),0.12%
12,Cc1ccccc1Nc1nc(-c2c(C)nc3ncccn23)cs1,0.01%
13,CC(=O)Nc1ccc(Nc2nc(Nc3ccncn3)nc3c2ncn3-c2ccsc2)cc1,0.77%
14,Cc1cc(S(=O)(=O)Nc2ccc(Br)cc2)c(C)c(S(=O)(=O)c2ccc(Cl)cc2)c1,0.11%
15,O=C(Nc1ccc(I)cc1)OCCCc1ccccc1,0.21%
16,CCN(CC)c1ccc2nnc(CCC(=O)Nc3ccc(C(=O)OC)cc3)n2n1,0.06%
17,Cc1cc(=O)oc2cc(OCC(=O)N/N=C/c3ccc4c(c3)OCO4)ccc12,-0.03%
18,CC(=O)Nc1ccc(Nc2nc(Nc3ccncn3)nc3nc[nH]c23)cc1,0.11%
19,COc1ccc(OC)c(C2Nc3cccc4cccc(c34)N2)c1,0.03%
20,CCC(c1nnnn1C1CCCC1)N1CCN(C(=O)c2ccco2)CC1 (centres undefined),-0.16%
21,CC1=C(C(=O)Nc2cccc(C(=O)Nc3cccc(Cl)c3C)c2)SCCO1,-0.1%
22,COc1ccc(Br)cc1CN(C)Cn1cnc2ccccc21,-0.03%
23,N/C(=N\OC(=O)CCCOc1ccc(Cl)cc1Cl)c1nonc1N,4.98% (active)

row,Compound,normalized activity (activation)
1,Cc1ccc(-c2csc(/C(C#N)=C/c3ccccc3[N+](=O)[O-])n2)cc1,-0.09%
2,Cc1noc(C)c1-c1nc(N)c2ncn(-c3ccccc3)c2n1,-0.05%
3,COC(=O)CNC(=O)CNS(=O)(=O)c1ccccc1[N+](=O)[O-],0.14%
4,Cc1ccc(C)c(C(=O)Nc2ncc(S(=O)(=O)c3ccc([N+](=O)[O-])cc3)s2)c1,-0.16%
5,O=C(NCc1nnc2n1CCN(Cc1c(F)cccc1Cl)CC2)c1ccccc1,-0.02%
6,CC(C)N(Cc1ccccc1)C(=O)c1cc2c(=O)n3ccccc3nc2n1C,0.69%
7,Cc1cc(C)nc(/N=C(\N)N2CCOCC2)n1,0.35%
8,COc1cccc(NC(=O)Nc2ccc(-c3cn4c(C)c(C)nnc4n3)cc2)c1,1.87% (active)
9,CN(C)C(=O)CN(C)C(=O)c1c(C(F)(F)F)nc2ccccn12,0.23%
10,COC(=O)COc1ccc(S(=O)(=O)N2CCN(c3cc(Cl)ccc3C)CC2)cc1,-0.32%
11,COCCn1nnnc1C(c1cc2cc(C)cc(C)c2[nH]c1=O)N1CCOCC1 (centres undefined),2.29% (active)
12,C=CCN(C)C(=O)c1c(C(F)(F)F)nc2c(OC)cccn12,0.11%
13,CC(C)CNC(=O)c1ccccc1I,1.93% (active)
14,CC1(C)N=C(SCC(=O)Nc2ccc(Br)cc2)C(c2ccccc2)=N1,2.4% (active)
15,COc1cc(Nc2nc(-c3c(C)noc3C)nc3c2ncn3-c2ccccc2)cc(OC)c1OC,14.2% (active)
16,COCCn1nnnc1C(c1cc2cc(C)c(C)cc2[nH]c1=O)N1CCCCC1 (centres undefined),-0.02%
17,O=C1NC(=O)C(=Cc2ccc(OC(=O)c3ccc(Cl)c(Cl)c3)cc2)C(=O)N1,0.22%
18,COc1nc(N=C(N)N)nc2c(C)cccc12,-0.06%
19,Cc1c(NC(=O)c2ccc(Br)cc2)cccc1-c1nc2ccccc2o1,0.17%
20,O=C(CSc1n[nH]c(-c2cccs2)n1)NC(=O)NC12CC3CC(CC(C3)C1)C2,-0.03%
21,O=C(Cc1ccccn1)N1CCCC(c2nc(N3CCOCC3)ncc2-c2ccncc2)C1 (centres undefined),-0.05%
22,CCCCNc1ncc2c(n1)c(=O)c(C#N)c1[nH]c3ccccc3c(=O)n12,2.15% (active)
23,O=C1CCCC2=C1C(c1cccnc1)Nc1ccc3ncccc3c12 (centres undefined),-0.33%

row,Compound,normalized activity (activation)
1,COc1cccc(NC(=O)CSc2ccc(Br)cc2)c1,0.07%
2,O=C(CSC1=NS(=O)(=O)c2ccccc21)Nc1ccc(Br)cc1,-0.05%
3,Cc1ccc(-c2nnc3ccc(SCC(N)=O)nn23)cc1,0.47%
4,CCOC(=O)CC(C(C)C)N(Cc1ccc(F)cc1)C(=S)Nc1cccc(C)c1 (centres undefined),0.07%
5,CCOC(=O)/C(C#N)=C/c1cc(C)n(-c2ccc(C(=O)OCC)cc2)c1C,-0.1% and -0.13%
6,COc1ccc(C(=O)NCCC(=O)NC2CCCC2)cc1OC,0.02%
7,Cc1cccc2sc(NC(=O)c3ccc(S(=O)(=O)N4CC(C)CC(C)C4)cc3)nc12 (centres undefined),0.22%
8,NC(=O)CN(c1ccccc1)S(=O)(=O)c1ccccc1[N+](=O)[O-],-0.14%
9,CN1CCN(c2nc3c(c(=O)n(C)c(=O)n3C)n2CC(=O)c2ccc(Br)cc2)CC1,0.05%
10,CC(C)NCCOCCOc1cccc(Br)c1,0.35%
11,O=S(=O)(NC1CCCCC1Sc1ncn[nH]1)c1ccc(Cl)cc1 (centres undefined),0%
12,CNc1cc(-c2ccnc(Nc3ccc(-n4cnc(C)n4)cc3)c2)no1,0.51%
13,COc1ccc(/C=N/Nc2nc3nonc3nc2Nc2cccc(C)c2)cc1OC,-0.17%
14,Cc1cccc(OCCC(=O)NNC(=O)Cc2cccn2C)c1,-0.11%
15,COc1cccc(C(=O)N2CCN(C(=O)c3cccc(OC)c3)CC2)c1,0%
16,CCC(c1nnnn1CCC(C)C)N1CCN(C(=O)c2ccco2)CC1 (centres undefined),2.16% (active)
17,Fc1ccc(Nc2nc(NCC3CCCO3)c3ccccc3n2)cc1 (centres undefined),-0.11%
18,Oc1ccccc1-c1nc(CI)no1,0.03%
19,O=C(O)CCCN1C(=O)C(=O)/C(=C(\O)c2ccccc2)C1c1cccc(F)c1 (centres undefined),-0.31%
20,Cc1ccc(CN2CCN(CC(=O)NCc3ccccn3)C2=O)cc1,-0.27%
